Measurements as given in PubChem BioAssay (NCI).
This is part of a sample that, as a whole, favours compounds with a hit. Of some 83,000 tested, about 20% had one in any assay.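 In brief: 96-well plates, 48 h treatment, single concentration, percent growth endpoint.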 Active and inactive are the calls of the source. The calls were made as follows: active = growth percent below 10; inactive = the rest.

Columns and labels:
Assay in all cases: NCI-60 one-dose screen, 48 h (100 = growth as untreated, 0 = no growth, -100 = all killed)
Conditions in all cases: 10 µM unless noted
[1] = test system: SK-MEL-2 melanoma
[2] = test system: EKVX NSCLC
[3] = test system: SN12C renal
[4] = test system: UO-31 renal
[5] = test system: TK-10 renal
[6] = test system: ACHN renal
[7] = test system: CAKI-1 renal
[8] = test system: A498 renal
[9] = test system: CCRF-CEM leukemia
[10] = test system: MOLT-4 leukemia
[11] = test system: SR leukemia
[12] = test system: RPMI-8226 leukemia
[13] = test system: OVCAR-8 ovarian
[14] = test system: OVCAR-5 ovarian
[15] = test system: OVCAR-4 ovarian
[16] = test system: SK-OV-3 ovarian
[17] = test system: IGROV1 ovarian
[18] = test system: OVCAR-3 ovarian
[19] = test system: HS 578T breast
[20] = test system: NCI/ADR-RES ovarian

Measured: growth

CC(=O)c1cc(O)c2ccccc2c1O
inactive: [1] 103% | [2] 78.9% | [3] 105% | [4] 67% | [5] 148% | [6] 85.1% | [7] 85.7% | [8] 133% | [10] 107% | [11] 110% | [12] 46.4% | [13] 86.3% | [14] 109% | [15] 93.4% | [16] 102% | [17] 52.8% | [18] 91.7% | [19] 123% | [20] 87%
active: [9] -10.5%

N#CC1C=CN(CC(N)=O)c2ccc3cccnc3c21 (stereo not given)
inactive: [1] 116% | [2] 97.9% | [3] 96.3% | [4] 97.9% | [5] 115% | [6] 104% | [7] 91.2% | [8] 85.9% | [9] 78% | [10] 98% | [11] 85.1% | [12] 90% | [13] 98.1% | [14] 98.9% | [15] 98.6% | [16] 97.1% | [17] 101% | [18] 109% | [19] 96.2% | [20] 105%

CCOC(=O)C(=Cc1cccc(Br)c1)C(=O)OCC
active: [11] 3.67%
inactive: [1] 31.7% | [2] 61.1% | [3] 34.8% | [4] 52.4% | [5] 58.5% | [6] 27.7% | [7] 59.4% | [8] 95.1% | [9] 11.7% | [10] 16.6% | [12] 12.9% | [13] 29.5% | [14] 42.9% | [15] 48.2% | [16] 86.2% | [17] 47.8% | [18] 15.6% | [19] 25.6% | [20] 11.7%

CC1=C(Nc2ccc(N3CCN(C)CC3)cc2)C(=O)c2cncnc2C1=O
active: [6] 6.25% | [9] 5.93% | [10] -11.9% | [13] 2.2% | [15] -98.1% | [17] 1.56% | [18] -34.8%
inactive: [1] 109% | [2] 98.3% | [3] 98.5% | [4] 86.2% | [5] 142% | [7] 87.9% | [8] 113% | [11] 26.2% | [12] 41.8% | [14] 71.7% | [16] 111% | [19] 126% | [20] 18.1%

CC1=C(C(=O)OC(C)C)C(c2ccc3c(c2)OCO3)NC(=S)N1 (stereo not given)
inactive: [1] 102% | [2] 94.4% | [3] 105% | [4] 84.5% | [5] 98.1% | [6] 99.4% | [7] 93.8% | [8] 109% | [9] 105% | [10] 110% | [11] 103% | [12] 87.7% | [13] 102% | [14] 105% | [15] 98.4% | [16] 105% | [17] 99.9% | [18] 121% | [19] 97.3% | [20] 101%

CCOC(=O)c1c(C)nc2c(c1N)CC(=O)N2Cc1cc(F)cc(Cl)c1
inactive: [1] 118% | [2] 85.3% | [3] 93.2% | [4] 84.6% | [5] 92.1% | [6] 88.2% | [7] 75.8% | [8] 76.7% | [9] 95.2% | [10] 95.9% | [11] 75.3% | [12] 71.7% | [13] 95.9% | [14] 97.5% | [15] 67.5% | [16] 115% | [17] 102% | [18] 93.8% | [19] 108% | [20] 81.2%

O=C(NNC(=O)c1ccc(-n2cc(-c3ccccc3)nn2)cc1)Nc1ccccc1
inactive: [1] 110% | [2] 108% | [3] 97.7% | [4] 92.2% | [5] 109% | [6] 101% | [7] 91.8% | [8] 105% | [9] 102% | [10] 107% | [11] 110% | [12] 102% | [13] 95.9% | [14] 120% | [15] 104% | [16] 85.2% | [17] 103% | [18] 114% | [19] 92.2% | [20] 107%

CCOC(=O)c1cn2ncnc(Oc3ccc(NC(=O)NC4CCCCC4)c(Cl)c3)c2c1C
inactive: [1] 103% | [2] 74.3% | [3] 72.8% | [4] 79% | [5] 111% | [6] 61.5% | [7] 85% | [8] 76.5% | [9] 69.8% | [10] 75.1% | [11] 73.8% | [12] 90.9% | [13] 74% | [14] 93.5% | [16] 108% | [17] 81.4% | [18] 109% | [19] 36.1% | [20] 59%
active: [15] -0.664%

CN(C)CCCC1(c2ccc(F)cc2)OCc2cc(-c3cccc4[nH]ccc34)ccc21 (stereo not given)
active: [4] -9.8% | [6] 9.24% | [7] 6.71% | [10] -8.64% | [11] -14.9%
inactive: [1] 74.5% | [2] 44.8% | [3] 48.3% | [5] 58.5% | [8] 72% | [9] 16% | [12] 39.7% | [13] 20.5% | [14] 70.1% | [15] 30.9% | [16] 52.5% | [17] 20.2% | [18] 31% | [19] 31.7% | [20] 25.9%

Oc1c(Cl)cc(Cl)c2ccc(Cn3cc(-c4cc(F)cc(F)c4)nn3)nc12
active: [9] 4.58% | [11] -22.2% | [12] 5.12% | [18] 2.47%
inactive: [1] 96.3% | [2] 84.7% | [3] 78.7% | [4] 68.3% | [5] 102% | [6] 36.5% | [7] 18.1% | [8] 99.4% | [10] 17.4% | [13] 69.6% | [14] 91% | [15] 56% | [16] 108% | [17] 85.8% | [19] 88.5% | [20] 108%

COc1ccc2cc(C(=O)c3coc4ccc(O)cc34)ccc2c1
inactive: [1] 97% | [2] 103% | [3] 98.8% | [4] 68.4% | [5] 103% | [6] 107% | [7] 92.6% | [8] 105% | [9] 56.4% | [10] 81.1% | [11] 78.9% | [12] 91.5% | [13] 106% | [14] 103% | [15] 97.6% | [16] 77.2% | [17] 85.2% | [18] 100% | [19] 112% | [20] 99.8%

COC(=O)c1ccc2c(c1)C(=O)c1c-2n(CCCN)c(=O)c2cc([N+](=O)[O-])ccc12
active: [1] -49.8% | [2] -87.7% | [3] -100% | [4] -100% | [5] -83% | [6] -100% | [7] -94.2% | [8] -100% | [9] -83.9% | [10] -58.6% | [11] -45.3% | [12] -40.4% | [13] -65.3% | [14] -74.2% | [15] -77.1% | [16] -81.8% | [17] -81.7% | [18] -93.2% | [19] -71% | [20] -39.4%

CCN(C(=O)N1CCN(c2cc3c(cc2F)c(=O)c(C(=O)O)cn3C2CC2)CC1)c1nc(-c2ccc(Cl)cc2)cs1
active: [1] 9.44% | [3] 3.28% | [4] 5.03% | [6] -12.2% | [7] 6.12% | [8] 3.1% | [10] 5.81% | [11] 6.27% | [16] -11.9% | [17] -9.58% | [20] 4.67%
inactive: [2] 16.9% | [5] 28.4% | [9] 20.7% | [12] 12.8% | [13] 14.4% | [14] 24.5% | [15] 25.7% | [18] 10.1% | [19] 20.7%

O=C(Nc1ncc(Cc2ccc(Cl)c(C(F)(F)F)c2)s1)c1ccc2nnsc2c1
inactive: [1] 47.5% | [2] 39.4% | [3] 58.2% | [4] 40.9% | [5] 48.3% | [6] 43.7% | [7] 28.1% | [8] 82% | [9] 45.5% | [10] 30.9% | [11] 57% | [12] 40.8% | [13] 54.8% | [14] 55.8% | [15] 50.7% | [16] 62.5% | [17] 67.9% | [18] 58.5% | [19] 84% | [20] 40.9%

CC(C)(C)n1cc(-c2ccnc(NCCCNS(=O)(=O)c3ccc(F)cc3)c2)c(-c2cccc(F)c2)n1
inactive: [1] 88.4% | [2] 57.3% | [3] 66.5% | [4] 50.3% | [5] 97.7% | [6] 61.4% | [7] 53.6% | [8] 70.2% | [9] 49.1% | [10] 41.7% | [11] 14.3% | [12] 28.1% | [13] 54.8% | [14] 69% | [15] 79.2% | [16] 75.3% | [17] 68.6% | [18] 74.8% | [19] 78.9% | [20] 52%
